SRC2 inh: inhibits human steroid receptor coactivator 2 | 0.17% of 370,000 active | AID 651957 | HEK293 GAL4-SRC2 luciferase reporter, luminescence | inhibition, % at 9 µM;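 active means inhibition above the mean inhibition of all tested compounds plus 3 SD, set per campaign, cut at about 52% in these data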;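 further: 0% = DMSO treated cells and 100% = cells given Gossypol at 36 µM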
SRC1 inh: inhibitors of human steroid receptor coactivator 1 (SRC1); Q15788; HEK293 GAL4-SRC1 luciferase reporter, luminescence; inhibition, % at 3.6 µM; 0.12% of 360,000 active;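 active means inhibition above the campaign mean plus 3 SD, with each screening campaign given its own cutoff, cut at about 60% in these data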;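 further: 0% = DMSO treated cells and 100% = gossypol at 36 µM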
NR5A2 inv ag: suppresses constitutive activity of human LRH-1; O00482; HEK293T StAR-luciferase reporter, LRH-1 transfected, 24 h; inhibition, % at 3.6 µM; 0.13% of 360,000 active;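 active means inhibition above the mean inhibition of all tested compounds plus 3 SD, cut at about 73% in these data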;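 further: 0% = DMSO wells and 100% = reporter-only cells lacking LRH-1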
NR2F2 inh: NR2F2 (human) inhibition, primary screen. 0.7% of 370,000 active. inhibition, % at 8.6 µM. HEK293T NGFI-A luciferase reporter, luminescence. AID 686940;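 active means inhibition above a per-plate cutoff, mean inhibition of test wells between control levels plus 3 SD, cut at about 38% in these data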;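 further: cells cotransfected with COUP-TFII expression vector driving the NGFI-A reporter; 0% = median of COUP-TF2 test wells and 100% = reporter-only cells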
Target sequence (P24468 whole entry, looked up): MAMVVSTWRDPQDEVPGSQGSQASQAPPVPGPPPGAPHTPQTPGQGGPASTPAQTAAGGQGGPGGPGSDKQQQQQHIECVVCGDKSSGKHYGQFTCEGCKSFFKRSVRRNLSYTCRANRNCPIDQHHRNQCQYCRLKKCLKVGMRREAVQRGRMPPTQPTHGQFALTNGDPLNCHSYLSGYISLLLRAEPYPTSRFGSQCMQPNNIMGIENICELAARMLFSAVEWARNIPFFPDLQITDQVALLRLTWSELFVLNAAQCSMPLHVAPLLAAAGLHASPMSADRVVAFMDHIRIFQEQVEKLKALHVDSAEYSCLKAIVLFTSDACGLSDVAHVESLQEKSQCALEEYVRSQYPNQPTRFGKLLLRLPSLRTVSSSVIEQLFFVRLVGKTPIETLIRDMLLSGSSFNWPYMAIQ
NCOA3 inh: inhibits human SRC3 coactivator; inhibition, % at 3.6 µM; AID 588352; HEK293 GAL4-SRC3 luciferase reporter, luminescence; 0.17% of 360,000 active; Q9Y6Q9;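 active means inhibition above a per-campaign cutoff, the mean of all compounds plus 3 SD, cut at about 60% in these data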;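 further: 0% = DMSO-treated cells and 100% = gossypol-treated cells at 36 µM; higher means less SRC3-driven luciferase light from the GAL4 reporter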
VP16 Luc counter: counter-screen for COUP-TFII antagonists: inhibitors of VP16; HEK293 Gal4-VP16 luciferase reporter, luminescence; shares compounds with NR2F2 inh; inhibition, % at 8.5 µM; 25% of 2,500 active; AID 687007; in the data active means inhibition above about 13%
NR2F2 inh conf: COUP-TFII (NR2F2) inhibition, confirmation assay | shares compounds with NR2F2 inh | HEK293 NGFI-A luciferase reporter, luminescence | inhibition, % at 8.5 µM | 45% of 2,500 active;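 active means mean inhibition over three repeats above a set limit taken from the earlier primary screen, cut at about 38% in these data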;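 further: 100% = cells given the luciferase reporter alone without the COUP-TF2 vector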
* hit, by the source's call; i = inactive; nt = no result given. Rows were chosen to be rich in hits. Some 0.84% of all compounds tested hit in one or more screens of this group.

SMILES	SRC2 inh	SRC1 inh	NR5A2 inv ag	NR2F2 inh	NCOA3 inh	VP16 Luc counter	NR2F2 inh conf
COc1ccc(/C=C2\COc3ccccc3C2=O)cc1OC	-10	-14	-12	-13	12	nt	nt
COC(=O)c1ccc(NC(=O)c2ccc(NS(=O)(=O)c3cccc4cccnc34)cc2)cc1	nt	6	8	nt	7	nt	nt
CC(C)Cc1ccc(C(C)C(=O)Nc2ccccc2O)cc1 (centres undefined)	33	13	34	49*	15	7	50*
O=C(CSc1nnc(Cn2nnc3ccccc32)o1)N(Cc1ccc(Cl)cc1)c1ccccc1	18	25	20	72*	34	4	67*
O=C(Nc1ccc(Oc2ccccc2)cc1)c1csc([C@H]2C[C@H](O)[C@@H](CO)O2)n1	17	11	44	77*	10	-4	61*
COc1ccc(-n2c(-c3ccc(Cl)cc3)c[n+]3c2CCc2ccccc2-3)cc1	29	23	55	51*	49	18*	44*
COc1ccc(N=Nc2ccc(O)c3ncccc23)cc1	4	-30	-7	11	-43	nt	nt
CCCC(=O)N1CCC[C@]2(CC[C@H](CCC(=O)OCC)O2)C1	-9	nt	nt	-12	nt	nt	nt
O=C(C1CCN(S(=O)(=O)c2ccc3[nH]c(=O)oc3c2)CC1)N1CCCN(Cc2ccccc2)CC1	-17	nt	nt	14	nt	nt	nt
Cn1c(=O)cc(OCCCC(=O)Nc2cc(-c3ccncc3)ccn2)c2ccccc21	nt	nt	nt	46*	nt	23*	40*
COc1ccc2c(c1)C(CC(C)=O)N(c1ccc(-c3cnc(OC)nc3)cc1)C(c1ccsc1)=C2 (centres undefined)	-4	nt	-13	-5	nt	nt	nt
O=C(CN1CCOCC1)Nc1nc(-c2ccc3c(c2)CCN3S(=O)(=O)c2ccccc2)cs1	16	9	-3	42*	25	0	15
CC(=O)[C@@]1(O)Cc2c(O)c3c(c(O)c2[C@H](O[C@H]2C[C@H](N)[C@H](O)[C@H](C)O2)C1)C(=O)c1ccccc1C3=O	-51	-138	34	58*	-67	10	38*
CC(c1ccccc1)N1CC[C@H]2C=CC[C@@H](C(=O)Nc3cccc(Cl)c3)[C@H]2C1=O (some centres undefined)	nt	nt	nt	-4	nt	nt	nt
O=C(c1ccc2c(=O)n(Cc3ccc(Cl)cc3)c(=S)[nH]c2c1)N1CCOCC1	31	6	15	39*	17	7	19
CCC(c1ccc(OC)cc1)c1cn(C)c2ccccc12 (centres undefined)	8	nt	nt	-10	nt	nt	nt
O=C(CCCN1C(=O)/C(=C/c2ccccc2Cl)SC1=S)NNC(=O)c1cccnc1	79*	18	20	54*	18	3	16
Cc1c(C(C)C)c(=O)n(-c2ccc(S(=O)(=O)N3CCOCC3)cc2)n1C	-73	-6	6	22	-1	nt	nt
COc1cc(/C=C2\CC/C(=C\c3cc(OC)c(OC)c(OC)c3)C2=O)cc(OC)c1OC	-7	-8	-1	0	25	nt	nt
Cc1ccc(-n2c(O)c(C=Nc3cc(C)on3)c3ccccc3c2=O)c(C)c1	3	54	22	-1	67*	nt	nt
O=C(NCc1ccncc1)c1ccc(-c2ccc(F)c(F)c2)c2ccoc12	-1	22	32	70*	8	6	41*
O=C(COC(=O)c1cc(-c2ccc(Cl)s2)nc2ccccc12)NCc1ccco1	-25	-16	-24	-3	7	nt	nt
On1ccccc1=S	16	i	72	66*	47	87*	46*
Cc1ncccc1C(=O)N1CCCC(c2cc(C(=O)Nc3ccc(C(C)(C)C)cc3)no2)C1 (centres undefined)	6	-1	19	40*	-3	-11	-5
C=C/C(C)=C/C[C@H]1C(=C)CCC2[C@](C)(C(=O)O)CCC[C@@]21C (some centres undefined)	nt	-4	8	nt	16	nt	nt
SMILES	SRC2 inh	SRC1 inh	NR5A2 inv ag	NR2F2 inh	NCOA3 inh	VP16 Luc counter	NR2F2 inh conf
Cc1nc(-c2ccc(C(=O)Nc3ccc(F)cc3)cc2)cs1	-25	-53	-79	-9	-51	nt	nt
CCc1c(-c2ccc(Br)cc2)ncn1CCc1ccccc1OC	-4	nt	nt	0	nt	nt	nt
O=C(CCCc1nc(-c2ccc(Cl)cc2)no1)Nc1cccnc1	22	9	17	41*	5	0	22
CCCc1ccc(C(=O)O/N=C(\N)c2ccccn2)cc1	59*	55	45	68*	47	-31	53*
CC(C)(C)OC(=O)/C=C/[C@@H](CC1CCCC1)Sc1ccc(C(C)(C)C)cc1	9	nt	nt	-1	nt	nt	nt
Cc1nc2sccn2c1-c1csc(NCc2ccccc2)n1	22	17	18	38*	17	-16	21
CC(=O)N1CCc2c1cccc2S(=O)(=O)NC(CC(C)C)C(=O)Nc1ccc(F)cc1Cl (centres undefined)	-1	nt	nt	22	nt	nt	nt
CCCCOc1ccc(C(=O)NC2CCCCN(C)C2=O)cc1 (centres undefined)	-7	nt	nt	-22	nt	nt	nt
COc1cccc(CN(C)C(=O)c2cc(COc3ccc4ncccc4c3)on2)c1	6	7	35	73*	28	-2	56*
O=C(CSc1nnnn1C1CC2CCC1C2)Nc1ccnc2ccccc12 (centres undefined)	23	31	49	72*	31	2	70*
Cc1cc(C(=O)CSc2ccc(F)cc2)cc(C)c1OC(=S)N(C)C	51	63*	55	73*	51	57*	85*
CC(C)[C@@H]1NC(=O)[C@H]2C[C@@]3(C)c4ccccc4N[C@H]3N2C1=O	-6	nt	nt	-10	nt	nt	nt
COC(=O)[C@]12C[C@H](CC(=O)NCc3cccc(C(F)(F)F)c3)C(=O)N(Cc3ccccc3)C1=C[C@H](COCc1ccccc1)O[C@@H]2C	-12	nt	nt	26	nt	nt	nt
CCCC1CCC2(CC1)CCC2OC(=S)Nc1ccccc1OC (centres undefined)	nt	nt	nt	5	nt	nt	nt
CCCCN(c1ccccc1)c1ncnc(N)c1[N+](=O)[O-]	57*	61*	24	52*	63*	15*	31
Cc1ccc(C(=O)Nc2ccc(CC(=O)O)cc2)o1	-2	-12	8	3	-8	nt	nt
Cc1ccc2nc(NC(=O)CCCc3nc4ccccc4s3)sc2c1	-35	-53	-77	-25	-73	nt	nt
COc1cc(-c2cnc3c(NC(C)=O)cc(-c4ccc(N5CCN(C)CC5)cc4)cn23)cc(OC)c1OC	13	27	-18	41*	14	-15	9
COCCN(C(=O)CCC(=O)Nc1nccs1)C(C(=O)NC(C)(C)C)c1ccc(C)cc1 (centres undefined)	76*	-13	-25	60*	0	-1	-5

Assay outcomes: PubChem, The Scripps Research Institute Molecular Screening Center
